The record followed here is PubChem BioAssay AID588493 (Sanford-Burnham Center for Chemical Genomics, 2011).

The campaign covered roughly 360,000 compounds. About 2,100 (0.58%) were called active. For the sample, actives were picked, then their nearest neighbours and some compounds at random. Unmarked numbers belong to inactive results.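 The calls were made as follows: active = inhibition at 20 µM, scaled to each plate's controls, above about 33% (limit read from the data); inactive = the rest.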

Chain of 26S proteasome non-ATPase regulatory subunit 14 (Homo sapiens) (O00487 whole entry, looked up): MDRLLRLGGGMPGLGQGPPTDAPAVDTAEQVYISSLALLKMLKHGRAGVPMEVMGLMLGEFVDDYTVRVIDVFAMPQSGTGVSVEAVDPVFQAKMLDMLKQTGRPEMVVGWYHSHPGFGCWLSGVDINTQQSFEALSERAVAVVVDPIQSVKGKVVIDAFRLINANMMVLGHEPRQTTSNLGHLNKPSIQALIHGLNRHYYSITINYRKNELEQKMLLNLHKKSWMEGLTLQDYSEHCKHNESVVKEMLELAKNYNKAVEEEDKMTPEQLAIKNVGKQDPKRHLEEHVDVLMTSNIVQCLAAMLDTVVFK

The test has as its target 26S proteasome non-ATPase regulatory subunit 14 (Homo sapiens) (UniProt O00487). Put plainly: Rpn11 (PSMD14) deubiquitinase inhibitors, primary screen, biochemical, fluorescence polarization, uHTS (AID 588493). Particulars: human 26S proteasome, Ub4-pepOG fluorescence polarization; at 20 µM; active compounds read high; 20S core pre-blocked with epoxomicin. In general terms: Polarisation of emitted light reports the rotation of a fluorescent probe.
In the case of `O=C(Nc1cccc(Cl)c1)c1cc(S(=O)(=O)N2CCCCC2)c[nH]1`, the inhibition (as a rule, the drop in the measured response relative to a control, in per cent) is 3.9%.
The same measure for `COc1ccc(Cl)cc1N(CC(=O)N/N=C/c1ccc(OCC(N)=O)cc1)S(C)(=O)=O`: -5.6%; for `CN(C)c1ccc(-n2cccc2/C=C2/SC(=Nc3ccc(F)cc3)NC2=O)cc1`: 44% (active).
Under `Cc1cccc(NS(=O)(=O)c2ccc([N+](=O)[O-])cc2)n1` stands -2.6%; under `CC(Sc1nc2c([nH]c3ccccc32)c(=O)n1C)c1ccccc1` (stereo not given), -0.4%; under `Cc1ccc(Nc2ccccc2N)cc1`, 53% (active).
The same measure for `COc1ccc(/C=C(\C#N)C(=O)NCCCn2ccnc2)cc1`: -1.5%.
`COc1ccc(CN2[C@@H](CC(=O)O)c3cc(F)ccc3S2(=O)=O)cc1`: the inhibition was -5.9%.
Turning to `COc1ccc(NC(=O)Cn2nnc(C(=O)NCCc3ccc(OC)c(OC)c3)c2N)cc1`, the inhibition is 7%.
On to `C=CC(=O)Nc1ccc(Nc2ccnc(Nc3ccc(N4CCN(C)CC4)cc3)n2)cc1`, for which the inhibition is 66.1% (active).
For `COc1cc(OC)cc(C(=O)Nc2ncc3c(n2)CC(C)(C)CC3=O)c1`, the inhibition was 1.2%.
With `O=C(Nc1ccc(-c2nnc(-c3ccccc3)o2)cc1)c1ccc(Br)o1`, the inhibition is 56.9% (active).
Under `CC(=O)N1CCN(Cc2cc(=O)oc3cc(C)ccc23)CC1` stands 9.9%; under `CCOc1ccc2oc(C(=O)N(CC)CC(=O)Nc3ccc(NC(C)=O)cc3)c(C)c2c1`, 8.2%; under `COC(=O)c1ccc(C(NC(=O)OCc2ccccc2)/C(F)=C/[C@@H](C)C(=O)O)cc1` (stereo not given in full), -4.9%.
The same measure for `CCC(=O)N1CCc2cc(S(=O)(=O)NC(C(=O)N3CCc4ccccc4C3)C(C)C)ccc21` (stereo not given): 1.1%; for `Cc1nnc(SC(C)C(=O)c2c[nH]c3ccccc23)n1C1CC1` (stereo not given): -0.9%; for `O=C(Nc1cccc(C(=O)O)c1)/C(=C\c1ccccc1)NC(=O)c1ccc(Br)o1`: 1.3%.
On to `Cc1ccc2cc(C#N)c(NCCNC(=S)NCCCN3CCOCC3)nc2c1`, for which the inhibition was 50.7% (active).
The same measure for `CCC[C@@H]1C[C@@]1(CCC)[C@@H](NC(=O)c1ccccc1)c1ccc(C(=O)OC)cc1`: -3.6%; for `CC(C)(C)NC(=O)NC(=O)CN1CCC(Cc2ccccc2)CC1`: 2.6%; for `Cc1cc(/C=N/NC(=O)CC2(C)OCCO2)c(C)n1-c1ccc(Cl)c(Cl)c1`: 4.1%.
The same measure for `COc1cccc(CNC(=O)C2CCN(S(=O)(=O)c3cccc4cccnc34)CC2)c1`: 7.6%; for `COc1ccc(NC(=O)c2cn(-c3ccccc3)nc2SC)cc1`: 4.3%.
The same measure for `CCCc1nc(-c2cc3cc(C)ccc3[nH]c2=O)no1`: -0.2%.
Take `COc1cccc(/C=N/NC(=O)c2[nH]nc3c2CCc2ccccc2-3)c1O`: the inhibition is 52.1% (active).
Under `CCNCc1cc2cc(C)ccc2[nH]c1=O` stands 82.8% (active); under `CSc1ncnc2c1ncn2CCCNCC(C)c1ccccc1` (stereo not given), -1.5%; under `CNC(=O)NCCN1CCCC1=O`, -0.3%.
The same measure for `CC1(C)NC(=O)N(CCCCSc2ccc(Cl)cc2)C1=O`: 1.8%; for `CC(=O)CSc1nc(CCc2ccccc2)c(C#N)c(=O)[nH]1`: -4.6%; for `Cc1cccc(OCCCC(=O)Nc2ccc(S(=O)(=O)N3CCCC3)cc2)c1`: -2.1%.
Under `COC(=O)[C@]1(C)CCC[C@@]2(C)C3CC[C@]4(OC(C)=O)C[C@@]3(CCC21)CC4=NO` (stereo not given in full) stands 0.3%; under `N#C/C=C1\Sc2ccccc2C(=O)N1CC(=O)N1CCN(S(=O)(=O)c2ccccc2)CC1`, 5.4%.
Take `Cc1ccc(C(=O)NCC(=O)OCc2nnc(-c3ccccc3)o2)cc1`: the inhibition is 3%.
Under `Cc1ccc2c(c1)N(CC(=O)N1CCOCC1)C(=O)CO2` stands -3.1%; under `Cc1cc(C)cc(NC(=S)NCCCN2CCOCC2)c1`, 0.3%.
Under `Cc1cc[n+](-c2[nH]c(=O)sc2/C=N/NC(=O)c2ccccc2[O-])cc1C` stands -29.4%; under `COc1ccc(C(CC(=O)Nc2ccc(C)cc2)NC(=O)C(F)(F)F)cc1` (stereo not given), -7.5%.
Under `CCOc1ccc(N/C(N)=N/c2nc(C)c(C)c(=O)[nH]2)cc1` stands -8.8%; under `CCOc1cc(/C=N/NC(=O)CN2CCCCC2)ccc1O`, -1.4%; under `CCOC(=O)CSc1nc2ccc(C)cc2n2cnnc12`, 3.8%.
For the molecule `COc1ccc(-c2ccnc(SCC(=O)N3CCOCC3)n2)cc1`, the inhibition is -4%.
Under `CC1Cc2ccccc2N1S(=O)(=O)c1cccc(C(=O)NCC(c2ccco2)N2CCCC2)c1` (stereo not given) stands 5.2%; under `CC(=O)N(O)CCCCCNC(=O)CCC(=O)N(O)CCCCCNC(=O)CCC(=O)N(O)CCCCCNC(=O)CCC(=O)O`, -7%.
The same measure for `Cc1cccc(OCC(=O)NCCNC(=O)c2cccnc2)c1`: 2.9%; for `COc1ccc(CNc2c(CO)cnc3c2cnn3C)cc1`: -6.6%; for `CCOc1ccc(-n2c(SCC(=O)Nc3cc(C(=O)O)ccc3Cl)nc3ccccc3c2=O)cc1`: 2.7%.
The same measure for `COc1ccc(CC(=O)Nc2ccc(-c3nnc(-c4ccc(C)cc4)o3)cc2)cc1`: 32.7% (active); for `CCOc1ccc(C(=O)Nc2ccc(S(=O)(=O)NCC3CCCO3)cc2)cc1OCC` (stereo not given): -3.2%.
Take `CCOc1ccc(CN2CCN(Cc3ccc4cc(F)ccc4n3)CC2CCO)cc1` (stereo not given): the inhibition is -0.7%.
Regarding `COc1ccc(NC(=O)Cn2c(-c3ccc(OC)cc3)cn(-c3ccc(C)cc3)c2=O)cc1`, the inhibition was 43.4% (active).
For the molecule `CCCn1nc(C(=O)NNC(=O)CSCC(=O)Nc2cc(C)on2)c2ccccc2c1=O`, the inhibition was 2.6%.
`CCCCc1ccc(NC(=O)CN2C(=O)NC(Cc3ccccc3)C2=O)cc1` (stereo not given): the inhibition was -0.4%.
Under `COC(=O)C1=C(C)NC2=C(C(=O)c3ccccc32)C1c1ccc(-c2ccc(C(=O)O)cc2)o1` (stereo not given) stands 67.4% (active).
Under `CC(C)=CCN1CCN(CCCc2ccccc2)CC1CCO` (stereo not given) stands -5%.
The same measure for `Cc1nc2ccc(C(=O)N3CCSCC3)cc2s1`: 93.1% (active).
Take `CC(C)c1ccc(C=NNc2ccc([N+](=O)[O-])cn2)cc1`: the inhibition is 3.1%.
Consider `COc1ccc(-c2cn(-c3ccc(C)cc3)c(=O)n2CC(=O)Nc2ccc(OC)c(OC)c2)cc1`, for which the inhibition was 6.4%.
The same measure for `Cc1ccc(N=Cc2c(O)n(-c3nccs3)c(=O)c3ccccc23)c(C)c1`: -26.4%; for `O=C(CSc1cccc2cccnc12)N/N=C/c1cccnc1`: 71.4% (active).
Take `Cc1cccc(C(=O)N2CCC(c3nc4ccccc4s3)CC2)c1`: the inhibition was -7.6%.
The same measure for `Cc1c(NC(=O)CSc2nnnn2-c2ccc(C(=O)O)cc2)c(=O)n(-c2ccccc2)n1C`: -4.2%.
Consider `CCCCc1nnc(NC(=O)CS(=O)(=O)Cc2ccccc2)s1`, for which the inhibition was 5.2%.
The same measure for `Oc1c(CN2CCCC2)cc(COCc2ccccc2)c2cccnc12`: 49.9% (active); for `O=C(/C=C/c1cccs1)c1cc(Cl)ccc1OC(=O)N1CCOCC1`: 1.7%.
The same measure for `O=C1C=C(c2cccc(Cl)c2O)C[C@@H](c2ccc(F)cc2)C1`: -0.6%.
Under `COc1ccc(CCNC2=C(Cl)C(=O)N(Cc3ccccc3)C2=O)cc1OC` stands -4.9%; under `CCOC(=O)c1cc(C(C)C)sc1NC(=O)COC(=O)c1nccnc1N`, 16.7%; under `COc1ccc(Cl)cc1NC(=O)COC(=O)c1ccc(Br)o1`, -3.1%.
For `CC(=O)Nc1ccccc1Sc1ccc2c3c(cccc13)C(=O)N(c1ccc(C)cc1)C2=O`, the inhibition was 48.3% (active).
Turning to `N#Cc1cccc(NC(=O)COC(=O)c2ccccc2C(=O)c2ccc(Cl)c([N+](=O)[O-])c2)c1`, the inhibition was -2.3%.
Under `CC(=O)/C(=N\Nc1ccc(Cl)cc1Cl)Sc1cccc2cccnc12` stands 78.5% (active).
The same measure for `CCCC[C@H]1COCCS(=O)(=O)N1Cc1cccc(Cl)c1`: 7.9%; for `O=C(OCc1cc(Cl)ccc1OC(F)F)c1cccnc1`: 9.5%.
Consider `O=C1c2ccccc2S(=O)(=O)c2cc(N3CCN(c4ccccn4)CC3)ccc21`, for which the inhibition was 40.2%.
The same measure for `O=C1N=C(N2CCc3ccccc3C2)S/C1=C\c1ccc(O)cc1`: -9.2%; for `C=CCc1ccc(OCCOc2cccc(/C=N/n3cnnc3)c2)c(OC)c1`: -5.7%; for `CCCCOC(=O)c1ccc(NC(c2ccc(C)cc2)P(=O)(OC)OC)cc1` (stereo not given): -3.9%.
Under `COc1cc(=O)[nH]c(=O)n1C(=O)Cc1ccccc1` stands 2.2%; under `CCc1noc(C)c1C(=O)N1CCN(S(=O)(=O)c2cccc(C(F)(F)F)c2)CC1`, 0%.
As for `O=C(Nc1ccc(-c2nnc(-c3ccccc3)o2)cc1)C1CCCO1` (stereo not given), the inhibition is -0.7%.
Under `Cc1ccc(N=Cc2c(O)cc(C)oc2=O)c(C)c1` stands 40.7% (active).
Under `O=C(N1CCOCC1)N1CCOCC1` stands -1.2%; under `OC(c1ccc(Cl)cc1)c1ncc(-c2ccc(Cl)cc2)[nH]1` (stereo not given), -5.5%; under `CC(=O)O[C@H]1c2ccccc2-c2ccccc2[C@@H]1OC(C)=O`, -2.7%.
The same measure for `Cc1nnc(SCc2nc3ccccc3nc2C)s1`: -1.4%; for `Cc1c(-c2ccccc2)cn2c1-c1ccc(C)n1CC2`: 44.5% (active); for `O=C(CNC(=O)c1ccc(Cl)cc1Cl)NCC(=O)Nc1ccccc1N1CCOCC1`: -2.4%.
For the molecule `C=CC1=C(C(=O)O)N2C(=O)[C@@H](NC(=O)/C(=N\OCC(=O)O)c3csc(N)n3)[C@H]2SC1`, the inhibition was -0.3%.
